An excerpt weighted towards active compounds, which were near 8% of everything screened.
FBPA coupling cs = counter-screen for Giardia aldolase inhibitors: coupling enzyme system; coupling enzyme system counterscreen, AmpLite Red fluorescence; activity change, negative = inhibition, % at 58.2 µM, hits read low; hit rate 0.67% among 290,000; in the data active = activity change below about -30%
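Coupling enzymes only (glyceraldehyde-3-phosphate) + compound, at 57.5 uM final, 10 min RT; add substrate/coupling/AmpLite Red mix, 20 min RT; fluorescence ex 525/em 598 nm. Actives flag coupling-system interference.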
RORg inh = inhibitors of mouse ROR gamma transcriptional activity; AID 2551; Potency, µM (series often up to 53.6 µM), most hits filed as inhibitors; hit rate 5.4% among 310,000; Drosophila S2 Gal4-RORgamma UAS-luciferase reporter, 20 h; P51450; note: nearly all actives have a fitted effect of over 60% in size
Target sequence (P51450 whole entry, looked up, the tested form may be a part): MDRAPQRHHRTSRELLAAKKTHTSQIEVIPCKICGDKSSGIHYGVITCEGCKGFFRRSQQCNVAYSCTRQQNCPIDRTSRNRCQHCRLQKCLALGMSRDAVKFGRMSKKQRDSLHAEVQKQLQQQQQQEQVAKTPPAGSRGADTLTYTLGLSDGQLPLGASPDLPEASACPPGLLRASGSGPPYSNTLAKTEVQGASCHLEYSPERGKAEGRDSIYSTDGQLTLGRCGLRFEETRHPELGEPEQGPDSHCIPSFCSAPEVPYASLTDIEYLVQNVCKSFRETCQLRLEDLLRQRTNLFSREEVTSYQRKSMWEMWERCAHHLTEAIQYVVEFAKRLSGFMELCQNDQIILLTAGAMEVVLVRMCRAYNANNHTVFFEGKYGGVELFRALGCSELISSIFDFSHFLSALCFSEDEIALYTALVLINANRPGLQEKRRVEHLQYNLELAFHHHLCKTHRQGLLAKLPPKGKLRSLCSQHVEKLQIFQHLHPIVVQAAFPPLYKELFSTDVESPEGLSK
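Using a luciferase readout, inhibitors were identified by reduced reporter activity in Drosophila cells coexpressing a copper-inducible Gal4–ROR gamma fusion and UAS-driven Photinus luciferase, incubated 20 hr after 700 uM copper sulfate.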
VP16 counter = inhibits Gal4-VP16 luciferase reporter, ROR gamma counter-screen | Drosophila S2 Gal4-VP16 UAS-luciferase, luminescence, 20 h | Potency, µM (series often up to 53.6 µM), most hits filed as inhibitors | hit rate 3.5% among 310,000 | AID 2546;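 note: Gal4-VP16 expression switched on by copper sulfate through the metallothionein promoter; nearly all actives have a fitted effect of over 50% in size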
ELG1 DNA repair = inhibitors of ELG1-dependent DNA repair in HEK293T cells | hit rate 2.3% among 330,000 | HEK293T ELG1-luciferase reporter, luminescence, 16 h; DNA damage induced by 5-fluorouridine | Potency, µM (titrated, usually from 46.1 µM), actives largely listed as inhibitors; note: nearly all actives have a fitted effect of over 55% in size
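HEK293T cells expressing luciferase-tagged ELG1 (2,000/well) received 5-Fluorouridine plus compound or DMSO for 16 hr at 37 °C. Luciferase was read by ONE-Glo luminescence after 30 min at room temperature.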
TSHR antagonist = antagonists of human thyroid stimulating hormone receptor. P16473. TSHR-expressing cells, TSH-stimulated cAMP HTRF, 2 h; active compounds read low. activity change, negative = inhibition, % at 11.5 µM. hit rate 0.2% among 330,000. AID 504810;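 active = activity change below a set negative limit, meaning inhibition stronger than a set level, cut at about -70% in these data; inconclusive = activity change between two set negative limits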
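Antagonism was scored as loss of TSH-driven cAMP in TSHR cells, stimulated with 4nM TSH (EC80) for 2 hours at 37 deg C and detected by homogeneous HTRF competition immunoassay.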
Hits are given with their value; 0 = inactive; ? = inconclusive; - = no result shown; [ ] = dose if it differs, or a comment. Unless noted, calls come from the whole dose curve; as a rule, active = well fitted curve in the direction sought with a large enough effect; inconclusive = small, poorly fitted or top-dose-only effect, or another doubt; inactive = no such curve, though single readings can be large; an effect the other way counts as inactive or inconclusive.

SMILES | FBPA coupling cs | RORg inh | VP16 counter | ELG1 DNA repair | TSHR antagonist
Cc1cnc(CNc2cc(-c3ccccc3Cl)ncn2)cn1 | 0 | 0 | 0 | - | -
CCOC(=O)c1sc(NC(=O)CSc2nc3ccccc3o2)c(C(=O)OCC)c1C | 0 | 3.2µM | 2µM | 0 | 0
COCCC(=O)Nc1c(-c2ccccc2)c2cc(Br)ccc2[nH]c1=O | 0 | 0 | 0 | 0 | 0
COc1ccc(CCNC(=S)Nc2cccc(C)c2C)cc1 | 0 | 4µM | 7.9µM | 0 | 0
CCCCn1c(NS(=O)(=O)c2ccc(C)cc2)c(S(=O)(=O)c2ccccc2)c2nc3ccccc3nc21 | -53 | 0 | 0 | ? | 0
O=C(c1cc(-c2ccco2)nc2ccccc12)N1CCCC(C(F)(F)F)C1 (stereo unspecified) | - | - | - | 0 | 0
Cc1cc(/C=N/NC(N)=S)c(C)n1-c1cccc(Cl)c1 | 0 | 2.8µM | 10µM | 0 | 0
O=C(CCCCCn1c(=O)[nH]c2ccccc2c1=O)NCCCN1CCN(c2ccccc2F)CC1 | 0 | 0 | 0 | 23µM | 0
CCOC(=O)C(Cc1c[nH]c2ccccc12)NC(=O)c1ccccc1Br (stereo unspecified) | 0 | 8.91µM | ? | ? | 0
COc1ccc(-c2cc(C(=O)OCC(=O)c3c(N)n(C)c(=O)n(C)c3=O)c3ccccc3n2)cc1 | 0 | 0 | 0 | 0 | 0
O=C1CCCC2=C1C1O[C@](CCCCN3C(=O)c4ccccc4C3=O)(Cc3c1ccc1ccccc31)O2 | 0 | 0[10 µM] | 0[10 µM] | - | -
COc1ccc2nc(C)cc(Sc3nc4ccccc4s3)c2c1 | 0 | 14.1µM | ? | 5.17µM | 0
CCn1c(C)cc(C(=O)CN2C(=O)c3ccccc3S2(=O)=O)c1C | - | - | - | ? | 0
Cc1csc(C(=O)NN)c1N(C)C | 0 | 0.56µM | ? | 0 | 0
O=C(CCn1c(=S)[nH]c2ccccc2c1=O)NCCCN1CCOCC1 | 0 | 0 | 0 | 0 | 0
Cc1cc(C)cc(NC(=S)NC(=O)CCN2C(=O)c3ccccc3C2=O)c1 | 0 | 3.5µM | 4.5µM | 0 | 0
COc1ccc(O)c(/C=N/NC(=O)c2ccc(OCc3cccc(Br)c3)cc2)c1 | 0 | 5µM | 4.5µM | 3.7µM | 0
CC(=O)OCC1=C(C(=O)O)N2C(=O)C(NC(=O)CSc3ccncc3)[C@@H]2SC1 (stereo partly specified) | 0 | 0 | 0 | - | -
COc1ccc(C(=O)OCC(=O)Nc2ccc(OC)c(S(=O)(=O)N3CCCCC3)c2)cc1[N+](=O)[O-] | - | - | - | 0 | 0
COC(=O)CCCC1=CC2=CC(=O)C(C)(OC(=O)c3cccs3)C(=O)C2=CO1 (stereo unspecified) | 0 | 0 | 0 | - | -
O=C(c1ccco1)N1CCC[C@@]2(CCN(c3ccccn3)C2)C1 | 0 | 0 | 0 | - | -
C=CCC(O)(/C=C/c1ccccc1)c1ccccc1 (stereo unspecified) | 0 | 0 | 0 | - | -
Cc1c(NC(=S)N/N=C/C=C/c2ccc([N+](=O)[O-])cc2)c(=O)n(-c2ccccc2)n1C | 0 | 3.16µM | 11.2µM | 0 | 0
O=C(c1cc(-c2ccc(O)cc2)on1)N1CCCCCC1 | 0 | 0 | 0 | ? | 0
CC(C)NC(=S)NC(=O)c1ccc(Cl)cc1Cl | 0 | 8.9µM | 10µM | 0 | 0
SMILES | FBPA coupling cs | RORg inh | VP16 counter | ELG1 DNA repair | TSHR antagonist
COc1ccc(C(=O)NC2CCCc3ccccc32)cc1Br (stereo unspecified) | 0 | 0 | 0 | 0 | 0
Cc1ccc(CN(c2ccc(C(=O)N3CCc4ccccc4C3)cc2)S(C)(=O)=O)cc1 | 0 | 0 | 0 | 16µM | 0
CC(=O)N1CCN(c2ccc(NC(=S)NC(=O)COc3ccc(C(C)(C)C)cc3)cc2)CC1 | 0 | 0[10 µM] | ? | ? | 0
COc1ccc(OCC(O)CNC2CCCC2)cc1 (stereo unspecified) | 0 | 0 | 0 | 0 | 0
CCN(Cc1ccccc1)C(=O)C1CCN(c2ncnc3c2nc2n3CCCCC2)CC1 | 0 | 0 | 0 | ? | 0
N=c1c2c(ncn1CCCO)Oc1c(ccc3ccccc13)C2c1ccccc1 (stereo unspecified) | 0 | 17.8µM | ? | 0 | 0
COC(=O)c1ccc(NC(=O)CSc2nnc(-c3cccnc3)o2)cc1 | - | - | - | 0 | -
O=C(Nc1ccc2c(c1)nc1n2CCN(Cc2ccccc2)C1)c1cccs1 | 0 | 0 | 0 | ? | 0
CCOc1ccc(S(=O)(=O)Nc2cc(SCC(=O)O)c(O)c3ccccc23)cc1 | -61.5 | 10µM | ? | ? | 0
COc1ccc(C2c3[nH]c4ccccc4c3CCN2Cc2cccn2-c2ncccn2)cc1C (stereo unspecified) | 0 | ? | ? | 21µM | 0
Cc1cnc(CNc2nc(-c3ccoc3)nc3ccccc23)cn1 | 0 | 0 | 0 | - | -
S=C(Nc1ccc(Oc2ccccc2)cc1)N(CCCN1CCOCC1)Cc1ccccn1 | 0 | 14µM | 0 | 0 | 0
Cc1nc2cnc(N3CCN(C)CC3)nc2n(-c2ccccc2)c1=O | 0 | 0 | 0 | - | -
O=C(Nc1ccc(Cl)cc1C(F)(F)F)C(Sc1nnc(-c2cccs2)o1)c1ccccc1 (stereo unspecified) | 0 | 0 | 0 | 0 | 0
